Test results from PubChem BioAssay AID1117282 (The Scripps Research Institute Molecular Screening Center, 2014).
This is one part of the list. Unmarked numbers belong to inactive results. Activity calls are given as the source filed them.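 How the source made its calls: active means mean inhibition across replicates above a set limit taken from the earlier primary screen (cut at about 11% in these data); inactive means the rest.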

biological target: RNA-editing ligase 1, mitochondrial (Trypanosoma brucei brucei) (UniProt P86926); assay: T. brucei editing ligase REL1 blockade – biochemical, FRET fluorescence, triplicate, confirmation (AID 1117282); conditions: TbREL1 RNA ligation, at 9.66 µM, hits give high values;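 further: 0% = REL1 with substrate and DMSO and 100% = REL1 plus control inhibitor NSC42067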
Sequence (P86926 whole entry, looked up): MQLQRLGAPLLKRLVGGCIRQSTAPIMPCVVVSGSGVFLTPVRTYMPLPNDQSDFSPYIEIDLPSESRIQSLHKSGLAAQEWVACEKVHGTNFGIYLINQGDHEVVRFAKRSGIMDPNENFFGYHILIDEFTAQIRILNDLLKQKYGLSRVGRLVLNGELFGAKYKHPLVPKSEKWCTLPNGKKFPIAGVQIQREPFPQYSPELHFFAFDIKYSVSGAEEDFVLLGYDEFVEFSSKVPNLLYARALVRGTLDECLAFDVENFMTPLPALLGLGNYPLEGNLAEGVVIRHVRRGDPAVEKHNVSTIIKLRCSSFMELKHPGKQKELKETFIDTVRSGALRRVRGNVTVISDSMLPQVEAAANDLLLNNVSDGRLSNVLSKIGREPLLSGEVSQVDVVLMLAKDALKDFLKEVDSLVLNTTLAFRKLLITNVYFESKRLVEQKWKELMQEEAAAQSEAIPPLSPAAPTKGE

Question: For `COCc1c(N)c(C)nc(Cl)c1C#N`, which inhibition is on record?
Answer: 7.44%

Question: How did the inhibition turn out when `Nc1ccc2nc3c(=O)[nH]c(=S)[nH]c3nc2c1` was run?
Answer: 14.2% (active)

Question: For `COC(=O)C1=C(C)N(Cc2cccc(C(F)(F)F)c2)C(=NCc2ccccc2)NC1c1ccccc1C(F)(F)F` (centres undefined), which inhibition is on record?
Answer: 21.2% (active)

Question: `C=CCn1c(=S)[nH]c2scc(-c3ccco3)c2c1=O` was tested. Which inhibition did it give?
Answer: 13.8% (active)
